BaF3 parental: reduces parental Ba/F3 cell viability, JAK2V617F counter-screen. CellTiter-Glo ATP luminescence. inhibition, % at 5.6 µM. 220,000 compounds, 1.1% hits;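 active = inhibition above a per-campaign cutoff, the mean inhibition of all tested compounds plus 3 SD, cut at about 27% in these data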;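 also: 0% = DMSO wells and 100% = JAK Inhibitor I control wells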
APP transl inh: APP translation inhibition. SH-SY5Y APP 5'UTR-luciferase reporter, luminescence. inhibition, % at 2 µM. 190,000 compounds, 0.82% hits. AID 1285;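 active = inhibition above a set limit, derived from the sample mean plus 3 SD, cut at about 45% in these data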
IEC-6 tox: IEC-6 cytotoxicity, counter-screen for KLF5 inhibitors; luminescence viability; inhibition, % at 5 µM; 290,000 compounds, 0.78% hits; AID 1825;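 also: 0% = plate median of test compound wells and 100% = cytotoxic reference compound wells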
aSyn UTR inh: 5' untranslated region of α-synuclein, MLPCN primary screen; 300,000 compounds, 0.82% hits; alpha-synuclein 5'UTR reporter, inhibitor activity; inhibition, % (tested at 7.5 µM); in the data active = inhibition above about 60%;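 also: H4 neuroglioblastoma cells stably carrying SNCA 5'UTR luciferase fusion; 0% = DMSO wells and 100% = positive control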
Ba/F3 V617F tox: lowers viability of Ba/F3 cells expressing EpoR and JAK2V617F; ATP luminescence; 220,000 compounds, 1.1% hits; inhibition, % at 5.6 µM;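 active = inhibition above the campaign mean plus 3 SD over all tested compounds, cut at about 24% in these data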;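 also: cytokine-independent growth of Ba/F3 cells driven by EpoR plus mutant JAK2; 0% = DMSO-treated cells and 100% = JAK inhibitor I control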
KLF5 inh: kruppel-like factor 5 inhibition. DLD-1 KLF5 promoter-luciferase reporter, luminescence. inhibition, % at 5 µM. 290,000 compounds, 0.23% hits;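 active = inhibition above a per-plate limit of that plate's mean compound inhibition plus 3 SD, cut at about 60% in these data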;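 also: 0% = DMSO wells and 100% = LY294002 at 200 µM; higher means less KLF5 promoter-driven luciferase light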
IEC-6 tox confirm: IEC-6 cytotoxicity, confirmation assay; shares compounds with IEC-6 tox; IEC-6 rat intestinal epithelial viability, luminescence; inhibition, % at 5 µM; 1,900 compounds, 63% hits;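 also: 0% = vehicle and 100% = reference cytotoxic drug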
* hit, by the source's call; ? = inconclusive; . = no result shown. Rows were chosen to be rich in hits. Some 2.2% of all compounds tested hit in one or more screens of this group. Rule as the data show it, unless noted: active = inhibition above about 22%; inactive = the rest.

SMILES | BaF3 parental | APP transl inh | IEC-6 tox | aSyn UTR inh | Ba/F3 V617F tox | KLF5 inh | IEC-6 tox confirm
CCc1nc2ccccc2c(C(=O)OCC(=O)C(C)(C)C)c1C | 6 | -13 | 24* | 0 | 3 | -15 | -3
COCCOC(=O)c1[nH]c2c(c1C)C(=O)CC(c1ccc(F)cc1)C2 (stereo not drawn) | 10 | -16 | 19 | 1 | 2 | 9 | .
CCN1CCN(c2ncc3c(n2)CC(c2cc(OC)c(OC)c(OC)c2)CC3=O)CC1 (stereo not drawn) | 82* | 5 | 65* | 35 | 81* | 53 | 57*
CC(C)c1ccc2c(c1)[C@H]1OCC[C@H]1[C@@H](c1cccs1)N2 | 54* | 86* | 26* | 14 | 41* | 8 | 66*
O=c1[nH]c(/C=C/c2ccccc2Cl)nc2ccccc12 | . | . | 39* | -265 | . | -50 | 24*
COc1ccc(/C=N/NC(=O)c2cccc(NC(=O)c3ccccc3Cl)c2)cc1 | . | . | 72* | -99 | . | 45 | 50*
CCn1ncc(C2=NOC(C(=O)NCc3ccc(OC)cc3)C2)c1C (stereo not drawn) | 1 | -5 | 22* | 13 | -2 | -3 | 10
Cc1cc(C)cc(NC(=O)CCn2c(=O)c3cccn3c3ccccc32)c1 | . | . | 40* | -3 | . | 31 | 37*
COc1ccc(C(=O)NCCS(=O)(=O)N2CCN(C(=O)c3ccco3)CC2)cc1 | . | . | . | 8 | . | . | .
c1ccc(-c2noc(-c3cccnc3)n2)nc1 | 9 | -75 | 7 | -48 | 3 | -112 | .
CCCNS(=O)(=O)c1ccc(CCC(=O)Nc2ccc3c(c2)OCCO3)cc1 | 3 | 6 | -2 | -1 | -3 | -12 | .
CCc1ccc(/C=C2/SC(=S)N(CCC(=O)Nc3cccnc3)C2=O)cc1 | . | . | 7 | 30 | . | -10 | .
CCc1ccc(C(O)(CC(C)C)C(CN2CCOCC2)c2ccccc2)cc1 (stereo not drawn) | . | . | -5 | ? | . | 1 | .
CC1(C)CC(=O)C2=C(C1)NC(Nc1nc3ccccc3o1)=NC2c1ccccn1 (stereo not drawn) | 9 | 8 | 23* | -21 | 3 | -1 | 9
Cc1ccc(N/C(N)=N/c2nc3c(c(=O)[nH]2)CCCC3)c(C)c1 | 4 | -16 | 2 | -7 | 1 | 2 | .
Cc1ccc(CS(=O)(=O)c2ncc(Cl)c(C(=O)Nc3nnc(C(C)C)s3)n2)cc1 | . | . | 36* | -56 | . | 38 | 18
Cc1ccc(NC(=O)N2CCc3ccccc32)cc1 | 3 | -170 | 5 | -18 | -3 | -49 | .
CCOc1ccccc1NC(=O)CCCN1C(=S)NC(C)(C)CC1C (stereo not drawn) | 1 | -12 | 2 | 4 | -4 | 5 | .
Cc1oc2c(c1C(=O)NCc1cccnc1)C(=O)c1ccccc1C2=O | 101* | 95* | 102* | 107* | 94* | -17 | 105*
O=C(c1cc([N+](=O)[O-])ccc1N1CCOCC1)N1CCN(S(=O)(=O)c2cc(Cl)ccc2Cl)CC1 | . | . | . | 15 | . | . | .
O=C(NCCO)C(=O)Nc1cc2c3c(c1)CCN3C(=O)CC2 | . | . | 1 | -17 | . | -19 | .
CC1=NN(c2ccccc2)C(=O)/C1=C\C=C\c1ccccc1 | 1 | . | 2 | -127 | -3 | -38 | .
CC(=O)c1c(C)oc2c1C(=O)c1ccccc1C2=O | 8 | 2 | 3 | -62 | -1 | -12 | .
Cc1cc(NC(=O)c2ccc([N+](=O)[O-])o2)ccc1NC(=O)c1ccco1 | 78* | 79* | 87* | -110 | 83* | 10 | 25*
Cn1ncc2c(=O)n(CC(=O)NC34CC5CC(CC(C5)C3)C4)cnc21 | 2 | 10 | -1 | . | -1 | -7 | .
SMILES | BaF3 parental | APP transl inh | IEC-6 tox | aSyn UTR inh | Ba/F3 V617F tox | KLF5 inh | IEC-6 tox confirm
COc1cc(OC)cc(C(=O)N2CC(=O)Nc3ccccc32)c1 | . | . | 74* | 31 | . | 52 | 56*
O=C(Nc1ccc2oc(-c3ccncc3)nc2c1)c1ccc([N+](=O)[O-])o1 | . | . | 95* | -118 | . | -17 | 17
COc1cc(/C=N/Nc2nc(C)nc3c2cnn3-c2ccccc2)ccc1O | 51* | 50* | 32* | -14 | 46* | 11 | 9
COC(=O)N1[C@H](C)C=C[C@]1(Cc1ccccc1)C(=O)NCCCNc1ncc(C(F)(F)F)cc1Cl | . | . | . | -27 | . | . | .
CN(/N=C/c1ccc(N(C)C)cc1)C1=NS(=O)(=O)c2ccccc21 | . | . | 38* | -97 | . | -9 | 16
COc1ccc(-n2c(=S)[nH]c3cc(C(=O)Nc4ccc(F)cc4)ccc3c2=O)c(OC)c1 | . | . | 32* | -142 | . | 50 | 18
COc1ccc(-c2ccnc(-c3ccncc3)n2)cc1 | 13 | . | 30* | -2 | 19 | 10 | 18
CCOc1cc(C(=O)NN=C2CCCC2)cc(OCC)c1OCC | . | . | 80* | -20 | . | 17 | -1
CC(C)NC[C@@H](O)COc1ccc(CC(N)=O)cc1 | . | . | . | 18 | . | . | .
O=C(NCc1ccccc1)C1CCCN1C(=O)Nc1ccccc1[N+](=O)[O-] (stereo not drawn) | . | . | 1 | 8 | . | -30 | .
Cc1cc(C)c(OCC(=O)NCC(C)(C)N2CCOCC2)c(C)c1 | . | . | . | 3 | . | . | .
O=C(CSCc1ccc(Cl)c(Cl)c1)Nc1c[nH]c(=O)[nH]c1=O | 6 | 15 | 4 | -6 | -2 | -41 | .
Cc1cc(C)cc(NS(=O)(=O)c2ccc(-c3cnc(C4CC4)o3)cc2)c1 | . | . | 87* | 93* | . | 59 | 51*
CCCS(=O)(=O)N1CCCC(c2nc(-c3ccc(OC)cc3)no2)C1 (stereo not drawn) | 4 | -9 | -3 | -6 | -2 | -5 | .
C=CCn1cc(C(=O)NCCOC)c(=O)c2cc(S(=O)(=O)N3CCCCCC3)ccc21 | . | . | 24* | 2 | . | -16 | 19
Cn1c(=O)c2[nH]c(CNCc3ccccc3Cl)nc2n(C)c1=O | 5 | 4 | 5 | -7 | 3 | 10 | .
O=C(OCn1ncc(Br)c(Br)c1=O)c1ccc(F)cc1 | 93* | 96* | 36* | 64* | 85* | 26 | 62*
CCN(CC)c1ccc(/C=N/NC(=O)c2nnn(-c3nonc3N)c2C(C)C)c(O)c1 | . | . | 97* | 92* | . | 50 | 68*
CCc1cccc(NC(=S)Nc2cccc3ccccc23)c1 | . | . | 29* | -30 | . | -48 | 14
O=C(NCc1ccccc1)C(=O)NCC1OCCN1C(=O)c1ccc(Cl)cc1 (stereo not drawn) | 5 | 2 | -1 | 23 | 1 | -21 | .
CCOC(=O)c1cnc2ccc(OCC)cc2c1NCc1cccnc1 | 0 | -9 | 6 | -43 | 16 | -27 | .
NS(=O)(=O)c1ccc(CNC(=O)c2cc(=O)c3cc(Cl)ccc3o2)cc1 | . | . | 101* | 10 | . | -38 | -14
CCN(CC(=O)Nc1c(F)cccc1F)C(=O)c1ccc(S(=O)(=O)NCc2ccco2)cc1 | . | . | . | 2 | . | . | .
Cc1cc(C)n(-c2nc3ccccc3c(=O)n2OCC(=O)N(C)C)n1 | 4 | 3 | 1 | 5 | -1 | -15 | .
Cc1c(C(=O)NC2CCS(=O)(=O)C2)oc2ccccc12 (stereo not drawn) | . | . | 2 | 10 | . | 3 | .

Compound activity (PubChem)
